A number with no mark means an inactive call.
System: Aedes aegypti larvae
Experiment: larval motility relative to same well at 0 h (fraction); higher = more motile (less active compound), active = 0.4 or less
Conditions: 10 µM
How it was run: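 Compounds at 10 µM (1% v/v DMSO) were applied to about 10 Aedes aegypti larvae per well in 100 µL, with every plate including solvent and larvicide control wells. Motility movies were taken with INVAPP at 0, 2 and 24 h, and results are medians of three independent larval batches. Relative motility is each well's score expressed as a fraction of its own first score.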

NC(=O)c1[nH]c2ccc(S(N)(=O)=O)cc2c1-c1ccccc1
larval motility (2 h): 0.832 | larval motility (24 h): 1.05

C=C(C)[C@@H]1CC[C@]2(C(=O)O)CC[C@]3(C)[C@H](CC[C@@H]4[C@@]5(C)CC[C@H](O)C(C)(C)[C@@H]5CC[C@]43C)[C@@H]12
larval motility (2 h): 1.08 | larval motility (24 h): 1.18

Oc1cccc(C(Nc2nccs2)c2ccc3cccnc3c2O)c1 (stereo not drawn)
larval motility (2 h): 1.09 | larval motility (24 h): 0.912

COc1ccc2c(c1)cc(CNC(=O)c1cc3ccccc3o1)n2CC(=O)O
larval motility (2 h): 0.674 | larval motility (24 h): 0.871

COc1cccc(N2CCN(C3=Nc4c(F)cccc4[C@H](CC(=O)O)N3c3cc(C(F)(F)F)ccc3OC)CC2)c1
larval motility (2 h): 1.02 | larval motility (24 h): 1.01

Nc1cccc(-c2nc(N)nc(NC3Cc4ccccc4C3)n2)c1
larval motility (2 h): 1.08 | larval motility (24 h): 0.803

CCCCN1C[C@H](O)[C@@H](O)[C@H](O)[C@H]1CO
larval motility (2 h): 0.87 | larval motility (24 h): 0.809

CCc1cc(O)c(Oc2ccc(C(N)=O)cc2F)cc1F
larval motility (2 h): 0.539 | larval motility (24 h): 0.942

Oc1cc(-c2cccc3ccccc23)[nH]n1
larval motility (2 h): 0.626 | larval motility (24 h): 0.554

Cc1cc(C)n2nc(C(=O)NS(=O)(=O)c3c(C)cccc3OC(F)(F)F)nc2n1
larval motility (2 h): 1.04 | larval motility (24 h): 1.13

Cc1c[nH]c(=O)nc1NCc1ccccc1
larval motility (2 h): 1.16 | larval motility (24 h): 0.91

CCCCCCCc1[nH]c2ccccc2c(=O)c1O
larval motility (2 h): 0.74 | larval motility (24 h): 0.565

CN(O)C(=O)c1cc2c(CN3CCC[C@H]3C(N)=O)cn(Cc3ccc(F)cc3)c2cn1
larval motility (2 h): 0.668 | larval motility (24 h): 1.08

CC(Cc1ccccc1)C(=O)Nc1ccc(Cl)cc1C(=O)O (stereo not drawn)
larval motility (2 h): 1.32 | larval motility (24 h): 1.05

C/C(=N\NC(=O)C1CC1c1ccccc1)c1ccc(NC(=O)c2ccco2)cc1 (stereo not drawn)
larval motility (2 h): 0.804 | larval motility (24 h): 0.958

CC(C)(C)c1cccc(-c2nc3cc(C(=N)N)ccc3[nH]2)c1O
larval motility (2 h): 1.04 | larval motility (24 h): 0.466

O=C(NCc1cccc2ccccc12)c1cccs1
larval motility (2 h): 0.689 | larval motility (24 h): 0.669

CCCCOC(=O)Nc1cc2nc(C3CCCCC3)[nH]c2cc1N(CC)CC
larval motility (2 h): 0.544 | larval motility (24 h): 0.594

COC(=O)Nc1nc2c(C)cccc2[nH]1
larval motility (2 h): 0.678 | larval motility (24 h): 0.778

CC1=C(/C=C/C(C)=C/C=C/C(C)=C/C(=O)Nc2ccc(O)cc2)C(C)(C)CCC1
larval motility (2 h): 0.95 | larval motility (24 h): 0.595

CC(=O)Nc1cc(NS(=O)(=O)c2ccc(Cl)cc2)cc2c(Cl)n[nH]c12
larval motility (2 h): 0.744 | larval motility (24 h): 0.752

CC[N+]1(C/C2=C/CCCCCC2)CCC(NC(=O)C2c3cc(Cl)ccc3Oc3ccc(Cl)cc32)CC1 (stereo not drawn)
larval motility (2 h): 1.22 | larval motility (24 h): 0.723

COCCn1cnc2c(=O)[nH]c(Nc3ccccc3)nc21
larval motility (2 h): 0.921 | larval motility (24 h): 0.552

N[C@H](CCC(=O)N[C@@H](Cc1c[nH]c2ccccc12)C(=O)O)C(=O)O
larval motility (2 h): 0.936 | larval motility (24 h): 0.838

O=C(Nc1ccc(N2CCN(C(=O)c3ccccc3)CC2)cc1)c1ccc2c(c1)OCO2
larval motility (2 h): 0.946 | larval motility (24 h): 0.971

Nc1nc(NC2Cc3ccc(F)cc3C2)nc(N2CCCCC2)n1 (stereo not drawn)
larval motility (2 h): 0.662 | larval motility (24 h): 0.628

COc1ccc(C2CNC(=O)C2)cc1OC1CCCC1 (stereo not drawn)
larval motility (2 h): 0.834 | larval motility (24 h): 0.959

CCCCCCC1c2ccc(O)cc2Oc2cc(O)ccc21
larval motility (2 h): 0.468 | larval motility (24 h): 0.989

C[C@@H](NC(=O)c1ccccc1-c1ccccc1)B(O)O
larval motility (2 h): 0.616 | larval motility (24 h): 0.615

Clc1ccc(COC(Cn2ccnc2)c2ccc(Cl)cc2Cl)c(Cl)c1 (stereo not drawn)
larval motility (2 h): 0.499 | larval motility (24 h): 0.677

OCCCCn1cnc2c(O)nc(NCc3ccc(Cl)c(Cl)c3)nc21
larval motility (2 h): 0.982 | larval motility (24 h): 0.79

Cc1c(F)cccc1NC(=O)Nc1ccc(Cl)c(S(=O)(=O)[C@H]2CCCNC2)c1O
larval motility (2 h): 0.645 | larval motility (24 h): 0.669

COc1ccc2sc3c(c2c1)NC(C)CNC3=O (stereo not drawn)
larval motility (2 h): 0.748 | larval motility (24 h): 0.959

Cc1ncc([N+](=O)[O-])n1CC(C)O (stereo not drawn)
larval motility (2 h): 1.43 | larval motility (24 h): 1.55

CN1CCN(c2ccc3[nH]c(-c4ccc5[nH]c(-c6ccc(O)cc6)nc5c4)nc3c2)CC1
larval motility (2 h): 0.732 | larval motility (24 h): 1.11

COc1ccc(CNC(=O)C2CCN([C@H](C)c3cccc4ccccc34)CC2)cc1
larval motility (2 h): 0.771 | larval motility (24 h): 0.922

CCOc1ccc(C(=O)NCCc2ccccc2)cc1
larval motility (2 h): 1.05 | larval motility (24 h): 0.979

Cc1ccn2c(C(=O)NCc3ccccc3)c(C)nc2c1
larval motility (2 h): 1.47 | larval motility (24 h): 2.35

O=C(NCc1ccc(F)cc1)c1c(O)c2ncccc2[nH]c1=O
larval motility (2 h): 0.718 | larval motility (24 h): 0.908

Nc1nc(O)c(Br)c(-c2ccccc2)n1
larval motility (2 h): 0.633 | larval motility (24 h): 0.648

Nc1nc(O)c2ncn(COC(CO)CO)c2n1
larval motility (2 h): 1.05 | larval motility (24 h): 0.821

CN1c2ccc(Cl)cc2N(c2ccccc2)C(=O)c2cn(Cc3ccc(CN4CCOCC4)cc3)nc21
larval motility (2 h): 0.674 | larval motility (24 h): 0.985

O=C(/C(=C/c1ccc(Cl)cc1Cl)n1ccnc1)c1ccc(Cl)cc1
larval motility (2 h): 0.446 | larval motility (24 h): 1.04

O=S(=O)(Nc1ccc(O)cc1)c1cccc2cccnc12
larval motility (2 h): 1.06 | larval motility (24 h): 0.629

C=C(C)n1c(=O)n(Cc2ccccc2C)c2ccccc21
larval motility (2 h): 1.39 | larval motility (24 h): 0.851

CC(C)=CCC/C(C)=C/CNCCNC1C2CC3CC(C2)CC1C3 (stereo not drawn)
larval motility (2 h): 0.85 | larval motility (24 h): 0.924

N=C(N)c1ccc(COc2ccc(Cl)cc2)cc1
larval motility (2 h): 1.16 | larval motility (24 h): 0.589

CC1CN(c2ncnc3c2c(-c2ccccc2)cn3-c2ccc(F)cc2)CC(C)O1 (stereo not drawn)
larval motility (2 h): 0.791 | larval motility (24 h): 0.856

Cc1nc(-c2ccc(C3N(C)c4ccc(F)cc4C(=O)N3c3ccccc3)s2)cs1 (stereo not drawn)
larval motility (2 h): 0.613 | larval motility (24 h): 0.822

Nc1ccc(-c2nc3cc(C(F)(F)F)ccc3n2C23CC4CC(CC(C4)C2)C3)cc1
larval motility (2 h): 1.1 | larval motility (24 h): 1.22

O=C1[C@H](CC[C@H](O)c2ccc(F)cc2)[C@@H](c2ccc(O)cc2)N1c1ccc(F)cc1
larval motility (2 h): 0.873 | larval motility (24 h): 1.08

O=C(O)CSc1cc(NS(=O)(=O)c2cccc3cccnc23)c2ccccc2c1O
larval motility (2 h): 0.969 | larval motility (24 h): 0.675

CN(C)[C@@H]1C(=O)C(C(N)=O)=C(O)[C@@]2(O)C(=O)C3=C(O)c4c(O)c(NC(=O)CN5CCCC5)cc(F)c4C[C@H]3C[C@@H]12
larval motility (2 h): 0.841 | larval motility (24 h): 1.78

O=S(=O)(Nc1ccccc1)c1ccc(NC(=S)Nc2ccccc2)cc1
larval motility (2 h): 0.779 | larval motility (24 h): 0.792

Cc1onc(-c2ccccc2Cl)c1C(=O)N[C@@H]1C(=O)N2[C@@H]1SC(C)(C)[C@@H]2C(=O)O
larval motility (2 h): 1.22 | larval motility (24 h): 1.24

O=C(Nc1[nH]c(=O)ncc1F)c1ccccc1
larval motility (2 h): 0.527 | larval motility (24 h): 0.773

CCCNc1ccc(S(=O)(=O)Nc2cc(C)on2)cc1
larval motility (2 h): 0.414 | larval motility (24 h): 0.825

O=C(O)CCNC(=O)c1ccccc1
larval motility (2 h): 0.977 | larval motility (24 h): 1.03

CN1CCN(Cc2ccc(-c3cnc4[nH]cc(-c5ccc6[nH]ccc6c5)c4c3)cc2)CC1
larval motility (2 h): 0.696 | larval motility (24 h): 0.967

O=C(N[C@H](CCS)C(=O)N[C@H](Cc1ccccc1)C(=O)O)c1cc2ccccc2[nH]1
larval motility (2 h): 1.47 | larval motility (24 h): 1.56

Cn1cncc1[C@@](N)(c1ccc(Cl)cc1)c1ccc2c(c1)c(-c1cccc(Cl)c1)cc(=O)n2C
larval motility (2 h): 0.645 | larval motility (24 h): 0.876

O=C(O)[C@H]1C2CCC(CC2)[C@@H]1Nc1nc(-c2c[nH]c3ncc(F)cc23)ncc1F
larval motility (2 h): 0.877 | larval motility (24 h): 1.17

CC(C)(C)c1cc(C(=O)/C(C#N)=N/Nc2cccc(Cl)c2)no1
larval motility (2 h): 1.14 | larval motility (24 h): 1.21

CCc1cc(Cc2cnc(N)nc2N)cc2c1N(C)CCC2C (stereo not drawn)
larval motility (2 h): 0.948 | larval motility (24 h): 0.898

Cn1cc(NC(=O)c2cc(NC(=O)c3ccc(/C=C/c4cnc5ccccc5c4)cc3)cn2C)cc1C(=O)NCCN1CCOCC1
larval motility (2 h): 1.3 | larval motility (24 h): 0.773

CCN(CC)CCCC(C)Nc1ccnc2cc(Cl)ccc12 (stereo not drawn)
larval motility (2 h): 0.715 | larval motility (24 h): 0.484

CCCCC(CC)CNC(=N)NC(=N)NCCCCCCNC(=N)NC(=N)NCC(CC)CCCC (stereo not drawn)
larval motility (2 h): 0.646 | larval motility (24 h): 1.07

CN(C)CCNC(=O)c1cccc2cccnc12
larval motility (2 h): 0.941 | larval motility (24 h): 0.825

C[C@H]1COc2c(N3CCN(C)CC3)c(F)cc3c(=O)c(C(=O)O)cn1c23
larval motility (2 h): 0.447 | larval motility (24 h): 0.712

From the supplement of paper PMC8540655
